Results filed as inconclusive are left out. The source made the active and inactive calls.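 Rule for the calls, unless noted: active = normalized viability below 100% at a tested concentration; inactive = the rest.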
Tests used:
[1] = growth inhibition of DIPG glioma cells, dose response, cell-based, SU-DIPG-XVII, MIPE5.0, CellTiter-Glo, qHTS (AID 1347060; cut-off not given, nearly all actives have AC50 up to about 26 µM;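 for AC50: cells exposed to compound for 48 hours before viability readout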); settings: SU-DIPG-XVII viability, CellTiter-Glo ATP luminescence
[2] = growth inhibition of DIPG glioma cells, dose response, cell-based, SU-DIPG-XIII, MIPE5.0, CellTiter-Glo, qHTS (AID 1347064; cut-off not given, nearly all actives have AC50 up to about 23 µM;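 for AC50: cells exposed to compound for 48 hours before the viability read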); settings: SU-DIPG-XIII viability, CellTiter-Glo ATP luminescence
[3] = viability loss in pontine glioma line – cell-based, SU-DIPG-XXV, MIPE5.0, CellTiter-Glo, qHTS, dose response (AID 1347065; cut-off not given, nearly all actives have AC50 up to about 26 µM;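 note: cells exposed to compound for 48 hours before ATP readout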); settings: CellTiter-Glo ATP luminescence
[4] = JHH-DIPG-1 glioma cell viability, MIPE5.0 library, CellTiter-Glo luminescence, qHTS (AID 1347067; cut-off not given, nearly all actives have AC50 up to about 26 µM;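 note: cells exposed to compound for 48 hours before readout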); settings: JHH-DIPG-1 glioma viability, CellTiter-Glo ATP luminescence
[5] = SU-DIPG-XXV glioma cell viability, MIPE5.0 library, qHTS (AID 1347068; cut-off not given, nearly all actives have IC50 up to about 30 µM;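 for IC50: cells exposed to compound for 48 hours before viability readout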)
[6] = sensitizers of A549 cells to miR-34 induction, primary screen, imaging, A549 dox-inducible miR-34, nuclei and caspase counts (AID 1347080;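 active = compounds whose cell count with miR-34 switched on is under 0.7 times the count with it off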); settings: A549 miR-34 inducible, Hoechst nuclei count, 48 h
[7] = survival rescue of mitochondrial mutant cells in low glucose, primary screen, MELAS cybrids, Rieske KO mouse fibroblasts, CellTiter-Glo (AID 1508586;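 active = mean z-score across replicates of 1.96 or higher in either the MELAS or the Rieske mutant cell line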;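 note: z relative to plate mean and SD of compound and empty wells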)
[8] = modifiers of HSF1 nuclear foci, imaging, Selleck Cancer Library (AID 1347162; in the data active = plate-normalised HSF1 focus index below about 0.46); settings: human cells, at 10 µM; SSMD: measured here: HSF1 foci SSMD mean; cell count: measured here: cell number; plate-normalised HSF1 focus index: stronger effect = lower value
[9] = phospholipid biosynthesis inhibitors in animal cells, primary screen, cell-based, LOPAC library, screen 4 (AID 1347384; call rule not given here); settings: phospholipid biosynthesis inhibition screen, at 10 µM
[10] = ovarian cancer cell viability with rucaparib, profiling panel, oncology-focused library, rucaparib conditional (AID 1508598); settings: patient-derived ovarian cancer cells, CellTiter-Glo viability, 144 h, stronger effect = lower value
[11] = stronger effect = lower value, cell number ratio, induced over uninduced
[12] = measured here: relative caspase fold change +Dox/-Dox
[13] = measured here: total cells with miR-34 induction, stronger effect = lower value
[14] = measured here: total cells without miR-34 induction
[15] = MELAS cybrid survival, CellTiter-Glo 48 h, stronger effect = higher value
[16] = Rieske KO mouse fibroblast survival, CellTiter-Glo 72 h

COc1cc(N2CCC(N)CC2)ccc1Nc1ncc(Cl)c(-c2c[nH]c3ccccc23)n1
inactive: fold change [6, 11] 0.915 | z-score [7, 15] 0.226
1920: cell count [6, 13]
0.405: fold change [6, 12]
2100: cell count [6, 14]
-0.504: z-score [7, 16]
active: AC50 [1] 0.525 µM | AC50 [2] 0.263 µM | AC50 [3] 0.209 µM | AC50 [4] 0.525 µM | IC50 [5] 0.742 µM

Cc1cc(Nc2ncc(Cl)c(Nc3ccccc3S(=O)(=O)C(C)C)n2)c(OC(C)C)cc1C1CCNCC1
3290: cell count [6, 13]
inactive: fold change [6, 11] 0.935 | z-score [7, 15] -0.455
0.748: fold change [6, 12]
3520: cell count [6, 14]
-0.428: z-score [7, 16]
active: AC50 [1] 2.95 µM | AC50 [2] 1.32 µM | AC50 [3] 0.934 µM | AC50 [4] 1.66 µM | IC50 [5] 3.32 µM

C=C1C(=O)O[C@H]2C[C@H](C)C(/C=C/C(C)=O)=CC[C@H]12
active: AC50 [1] 4.17 µM | AC50 [2] 2.63 µM | AC50 [3] 4.68 µM | AC50 [4] 3.32 µM | IC50 [5] 7.42 µM

CCC(=O)Nc1cccc(Oc2nc(Nc3ccc(N4CCN(C)CC4)cc3OC)ncc2Cl)c1
4310: cell count [6, 14]
0.553: fold change [6, 12]
3260: cell count [6, 13]
0.64: z-score [7, 16]
inactive: outcome [5] | fold change [6, 11] 0.756 | z-score [7, 15] -0.403
active: AC50 [1] 9.34 µM | AC50 [2] 10.5 µM | AC50 [3] 7.42 µM | AC50 [4] 18.6 µM

C=CC(=O)Nc1ccc2ncnc(Nc3cccc(Br)c3)c2c1
-0.0488: z-score [7, 16]
3830: cell count [6, 14]
0.865: fold change [6, 12]
3490: cell count [6, 13]
active: AC50 [1] 10.5 µM | AC50 [2] 18.6 µM | AC50 [3] 9.34 µM | AC50 [4] 13.2 µM | IC50 [5] 4.68 µM
inactive: fold change [6, 11] 0.91 | z-score [7, 15] -0.254

Cc1nnc(C(C)C)n1C1CC2CCC(C1)N2CC[C@H](NC(=O)C1CCC(F)(F)CC1)c1ccccc1 (stereo not given in full)
active: viability ([10]; at 0.000305 µM, OCI-P5x cells, with rucaparib 20 µM, 100% = cells with rucaparib alone) 85.1% | viability ([10]; at 0.000305 µM, OCI-P5x cells, without rucaparib) 83.1% | viability ([10]; at 0.00122 µM, OCI-C5x cells, without rucaparib) 98.5% | viability ([10]; at 0.00122 µM, OCI-P5x cells, with rucaparib 20 µM, 100% = cells with rucaparib alone) 86.3% | viability ([10]; at 0.00122 µM, OCI-P5x cells, without rucaparib) 79.3% | viability ([10]; at 0.00488 µM, OCI-P5x cells, with rucaparib 20 µM, 100% = cells with rucaparib alone) 86.7% | viability ([10]; at 0.00488 µM, OCI-P5x cells, without rucaparib) 91.1% | viability ([10]; at 0.0195 µM, OCI-P5x cells, with rucaparib 20 µM, 100% = cells with rucaparib alone) 90.9% | viability ([10]; at 0.0195 µM, OCI-P5x cells, without rucaparib) 90.2% | viability ([10]; at 0.0781 µM, OCI-P5x cells, with rucaparib 20 µM, 100% = cells with rucaparib alone) 96% | viability ([10]; at 0.0781 µM, OCI-P5x cells, without rucaparib) 94% | viability ([10]; at 0.313 µM, OCI-C5x cells, without rucaparib) 99.8% | viability ([10]; at 0.313 µM, OCI-P5x cells, with rucaparib 20 µM, 100% = cells with rucaparib alone) 95.9% | viability ([10]; at 0.313 µM, OCI-P5x cells, without rucaparib) 94.1% | viability ([10]; at 1.25 µM, OCI-P5x cells, with rucaparib 20 µM, 100% = cells with rucaparib alone) 98.8% | viability ([10]; at 1.25 µM, OCI-P5x cells, without rucaparib) 93.2% | viability ([10]; at 5 µM, OCI-P5x cells, with rucaparib 20 µM, 100% = cells with rucaparib alone) 96.7% | viability ([10]; at 5 µM, OCI-P5x cells, without rucaparib) 95.4%
inactive: outcome [1] | outcome [2] | outcome [3] | outcome [4] | outcome [5] | plate-normalised HSF1 focus index [8] 1.04 | outcome [9] | viability ([10]; at 0.000305 µM, OCI-C5x cells, with rucaparib 10 µM, 100% = cells with rucaparib alone) 106% | viability ([10]; at 0.000305 µM, OCI-C5x cells, without rucaparib) 101% | viability ([10]; at 0.00122 µM, OCI-C5x cells, with rucaparib 10 µM, 100% = cells with rucaparib alone) 107% | viability ([10]; at 0.00488 µM, OCI-C5x cells, with rucaparib 10 µM, 100% = cells with rucaparib alone) 105% | viability ([10]; at 0.00488 µM, OCI-C5x cells, without rucaparib) 107% | viability ([10]; at 0.0195 µM, OCI-C5x cells, with rucaparib 10 µM, 100% = cells with rucaparib alone) 113% | viability ([10]; at 0.0195 µM, OCI-C5x cells, without rucaparib) 107% | viability ([10]; at 0.0781 µM, OCI-C5x cells, with rucaparib 10 µM, 100% = cells with rucaparib alone) 117% | viability ([10]; at 0.0781 µM, OCI-C5x cells, without rucaparib) 107% | viability ([10]; at 0.313 µM, OCI-C5x cells, with rucaparib 10 µM, 100% = cells with rucaparib alone) 111% | viability ([10]; at 1.25 µM, OCI-C5x cells, with rucaparib 10 µM, 100% = cells with rucaparib alone) 118% | viability ([10]; at 1.25 µM, OCI-C5x cells, without rucaparib) 108% | viability ([10]; at 5 µM, OCI-C5x cells, with rucaparib 10 µM, 100% = cells with rucaparib alone) 108% | viability ([10]; at 5 µM, OCI-C5x cells, without rucaparib) 112%
0.747: SSMD [8]
6250: cell count [8]

— PubChem BioAssay
